As usually defined, the inhibition is the relative decrease from the control value, in per cent.

For this experiment, the target named is Solute carrier family 2, facilitated glucose transporter member 1 (Homo sapiens) (UniProt P11166). As to the kind of experiment: ST_JUDE_LEISH: Cytotoxicity at 2uM final concentration against transgenic Leishmania Mexicana promastigotes LmGLUT1 that are glucose transport deficient and complemented with the human glucose transporter GLUT1. Activity is measured by DNA content using SYBR green in vitro. The class given is functional.
Solute carrier family 2, facilitated glucose transporter member 1 (Homo sapiens), sequence (P11166 whole entry): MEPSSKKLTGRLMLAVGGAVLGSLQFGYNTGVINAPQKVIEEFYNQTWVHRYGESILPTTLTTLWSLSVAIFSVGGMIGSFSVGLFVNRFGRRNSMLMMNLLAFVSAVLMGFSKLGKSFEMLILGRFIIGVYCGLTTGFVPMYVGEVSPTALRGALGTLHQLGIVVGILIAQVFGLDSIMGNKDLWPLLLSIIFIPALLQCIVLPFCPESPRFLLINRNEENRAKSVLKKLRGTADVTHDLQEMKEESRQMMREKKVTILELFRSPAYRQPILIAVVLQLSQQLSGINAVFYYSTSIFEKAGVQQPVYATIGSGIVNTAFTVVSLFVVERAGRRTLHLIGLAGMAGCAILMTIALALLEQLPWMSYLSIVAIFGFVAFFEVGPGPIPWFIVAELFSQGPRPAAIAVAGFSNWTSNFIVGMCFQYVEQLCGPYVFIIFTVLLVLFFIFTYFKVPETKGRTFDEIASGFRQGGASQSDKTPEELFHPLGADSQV
For the compound `Cc1ccc2nc(C)cc(N/N=C/c3ccccc3[N+](=O)[O-])c2c1`, the inhibition came to 10.8%.
On to `Cc1[nH]c2ccc(-c3ccc(N(C)C)cc3)cc2c(=O)c1Cl`, for which the inhibition is 2.49%.
As to `Nc1c(Cl)cc(C(O)CNCCCCCCOCCc2ccc(CO)s2)cc1Cl` (stereo not given), the inhibition amounted to 2.77%.
For the compound `Cc1cccc2nc(-c3ccc(-c4ccc(CN5CCC(CCN6CCCCC6)CC5)cc4)cc3)[nH]c12`, the inhibition was found to be 8.93%.
In the case of `Cn1ccnc1CNC(=O)c1ccc(-c2cccc(-c3nc4cc(C(F)(F)F)ccc4[nH]3)c2)cc1`, the inhibition stood at 1.73%.
With `COc1c(C=NNc2nc(=Nc3ccccc3)[nH]c(=Nc3ccccc3)[nH]2)ccc(Br)c1O` the figure was 11.3%; with `O=S(=O)(c1cc(Cl)c(Cl)cc1Cl)N1CCCCC(c2ccc(C(F)(F)F)cc2)=N1`, -0.66%.
Turning to `COc1cc(NC(=O)NC(CCN2CCC3(CCc4ccccc43)CC2)c2ccc(Cl)c(Cl)c2)cc(OC)c1OC` (stereo not given), the inhibition is 0.41%.
For the compound `CN=C(Nc1c(Cl)cccc1Cl)N(C)C`, the inhibition was 2.85%.
`Cc1c(Cc2ccc(F)cc2)c(Cl)nc2nc(N)nc(N)c12`: the inhibition worked out at 0.75%.
As for `O=C1Nc2ccccc2/C1=N/NC(=S)N1CCOCC1`, the inhibition is -0.69%.
Take `O=C(Cc1cccs1)NCC(c1ccccc1Cl)c1c[nH]c2ccccc12` (stereo not given): the inhibition worked out at 2.89%.
Turning to `Nc1nc(Nc2cccc(Cl)c2)ncc1C(=O)NCc1ccncc1`, the inhibition turned out to be 9.01%.
Consider `CCN1CCC(N(Cc2ccc(-c3ccc(C(F)(F)F)cc3)cc2)C(=O)Cn2c(CCc3cccc(F)c3F)cc(=O)c3ccc(OCc4ccccc4)cc32)CC1`, for which the inhibition came out at 3.79%.
As for `Clc1ncccc1-c1nc(NCCC(c2ccccc2)c2ccccc2)no1`, the inhibition was determined as 4.29%.
With `CN1c2ccc([N+](=O)[O-])cc2C(C)(C)C12C=Cc1cc(Br)cc([N+](=O)[O-])c1O2` (stereo not given), the inhibition came out at 2.03%.
Consider `COc1ccc(-c2ccc(CNC(=O)c3ccc(C#N)cc3)c(F)c2)cc1CN1CCCN(C)CC1`, for which the inhibition amounted to 0.92%.
Turning to `CCc1ccc(CN2CCCCC(NC(=O)c3cc(-c4ccccc4F)cs3)C2)cc1` (stereo not given), the inhibition is -2.71%.
Regarding `CC(C)(C)OC(=O)NCc1ccc(Nc2nnc(-c3cccc(OCC(=O)NCc4cc(C(F)(F)F)cc(C(F)(F)F)c4)c3)o2)cc1`, the inhibition was determined as 0.8%.
On to `NCCc1cccc(-c2cnc3[nH]cc(-c4ccc(C(=O)O)cc4)c3c2)c1`, for which the inhibition is 0.56%.
Turning to `COc1ccc(-c2ccc(NC(=O)c3cccc(C#N)c3)cc2)cc1CN(C)C`, the inhibition came out at 1.28%.
`CCN1CCN(c2cc(C)c3cc(NC(=O)c4ccc(OC)c([N+](=O)[O-])c4)ccc3n2)CC1`: the inhibition amounted to 2.21%.
With `O=C(NCCN1CCCCC1)c1cccc(Nc2nccc(Nc3ccc(Oc4ccccc4)cc3)n2)c1`, the inhibition is -0.01%.
Regarding `N#Cc1cccc(C(=O)Nc2ccc(-c3ccc(CN4CCCC4)cc3)cc2)c1`, the inhibition stood at 7.84%.
For `COc1ccccc1Nc1nc(C)cc(NCc2ccc(-n3ccnc3)cc2)n1`, the inhibition came out at 8.92%.
With `CCCCCCN1CCCN(Cc2ccc(C(=O)Nc3ccc(F)c(F)c3)cc2)CC1`, the inhibition is 17.1%.
With `COc1ccc(CNc2ccnc(-n3cnc4cc(C)c(C)cc43)n2)cc1Cl` the figure was 4.37%; with `c1ccc2c(c1)CN(Cc1ccsc1)CC1(CCN(Cc3c[nH]c4cnccc34)CC1)O2`, 4.5%; with `CCCc1cc2c3c(N)nc(N)nc3ccc2n1C(CC)CC`, 46.3%.
In the case of `CCc1ccc(CN2CCC(CNC(=O)c3cc(-c4cccc(C(F)(F)F)c4)cs3)C2)cc1` (stereo not given), the inhibition was -2.78%.
Consider `CN1CCCC1CNS(=O)(=O)c1ccc(C(=O)NCC2CC2)cc1` (stereo not given), for which the inhibition was determined as 1.51%.
In the case of `Fc1ccc2[nH]c(-c3cccc(-c4ccc(CN5CCN(c6ccncc6)CC5)cc4)c3)nc2c1`, the inhibition was determined as 0.76%.
With `O=C(Nc1cccc(-c2cccc(-c3nc4cc(F)ccc4[nH]3)c2)c1)c1csnn1`, the inhibition is 6.12%.
For the compound `O=c1c2ccccc2[nH]c2nc3ccccc3c(Nc3ccccc3)c12`, the inhibition was found to be 10.2%.
Turning to `O=C(O)c1cc(C(F)(F)F)co1`, the inhibition was -2.13%.
`Cc1ccc(Nc2ccnc(Nc3ccc(F)c(Cl)c3)n2)cc1O`: the inhibition amounted to 6.74%.
As for `CC(C)COc1ccc(Cl)cc1Cc1nc(-c2nc3ccc(CN4CCN(C)CC4)cc3[nH]2)co1`, the inhibition is 8.24%.
For the compound `FC(F)(F)COc1ccc2ccccc2c1CNCCCCCCNCc1c(OCC(F)(F)F)ccc2ccccc12`, the inhibition was 1.61%.
Next, `CC(C)Oc1ccc(CCCON2C(=N)N=C(N)NC2(C)C)cc1`: 20.8%; `Cc1noc(C)c1-c1ccc2c(Nc3ccccc3C(C)(C)C)c(C(=O)NCc3cccc4ccccc34)cnc2c1`: 2.41%.

These data come from ChEMBL document CHEMBL3433997, “St. Jude Leishmania screening dataset” (2016).
